Source: PubChem BioAssay AID1852 (Sanford-Burnham Center for Chemical Genomics, 2009)
The whole screen tested about 2,500 compounds, of which about 1,100 (44%) were called active.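 The calls were made as follows: active = inhibition above 50% at 4 µM in the single-point screen; inactive = inhibition of 50% or less.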 So high a share suggests a set chosen from earlier hits. This is one part of the list.

Assay: TNF-a-driven NF-kB reporter inhibitors, primary screen, selectivity assay for NOD1/NOD2 signaling inhibitor project, cell-based, HEK293T NF-kB-Luc, luminescence (AID 1852)
Settings: TNF-a induced, 14 h, at 4 µM, stronger effect = higher value

Row | Compound | inhibition
1 | CC(NC(=S)NC1CCCCC1)c1ccc(C(C)(C)C)cc1 (stereo not drawn) | 9.1% (inactive)
2 | CCCCN(C)S(=O)(=O)c1ccc(C(=O)Nc2nnc(-c3cccs3)o2)cc1 | 55.8% (active)
3 | COc1ccccc1NC(=O)CSc1nc2sc(C)c(C)c2c(=O)n1C | 26.3% (inactive)
4 | Cc1ccc(C)c(S(=O)(=O)/N=C2\C=C(NS(=O)(=O)c3ccccc3)C(=O)c3ccccc32)c1 | 102% (active)
5 | CC1CC(=O)N(c2ccc(NCCc3ccccc3)c([N+](=O)[O-])c2)C1=O (stereo not drawn) | -4.9% (inactive)
6 | O=C(COc1ccc2c(-c3ccccc3)cc(=O)oc2c1)Nc1cccnc1 | 34.1% (inactive)
7 | COC(=O)/C=C\C(=O)Nc1cccc([N+](=O)[O-])c1 | 28.4% (inactive)
8 | CCN(CC)S(=O)(=O)c1cccc(C(=O)c2c(C)cc3ccccn23)c1 | 27.9% (inactive)
9 | Cc1ccccc1-c1nc(CSc2nc3c(c(=O)[nH]2)CCC3)c(C)o1 | 59.5% (active)
10 | Cc1ccc(C(=O)Nc2ccccc2C(=O)O)cc1S(=O)(=O)Nc1ccccc1 | 76.6% (active)
11 | CCOC(=O)c1c(C)[nH]c(C(=O)OCC(=O)N2CCN(S(=O)(=O)c3ccccc3)CC2)c1C | 0% (inactive)
12 | O=S1(=O)C=C(Sc2nc3ccccc3s2)c2ccccc21 | 82.7% (active)
13 | COc1ccc(NC(=S)NC(NC(=O)c2ccc(Cl)cc2Cl)C(Cl)(Cl)Cl)c([N+](=O)[O-])c1 (stereo not drawn) | 34.9% (inactive)
14 | COc1cccc(CNc2ncnc3cc(Cl)ccc23)c1 | 49.2% (inactive)
15 | COc1cc(C(=O)Nc2scc(-c3ccc(Br)cc3)c2C(=O)O)cc(OC)c1OC | 21.5% (inactive)
16 | Cc1ccc(N=Nc2ccc(O)c3ncccc23)cc1C | 105% (active)
17 | O=C(Cc1ccc(Cl)cc1)c1c[nH]c(C(=O)NCc2cccnc2)c1 | 90.1% (active)
18 | CCN1C/C(=C/c2cccc([N+](=O)[O-])c2)C(=O)/C(=C/c2cccc([N+](=O)[O-])c2)C1 | 106% (active)
19 | COc1ccc2c(c1)c(C(C)=O)c(C)n2-c1ccc(C(C)=O)cc1 | 71.3% (active)
20 | CC1CC(C)CN(C(=O)/C=C/c2ccc([N+](=O)[O-])s2)C1 (stereo not drawn) | 60.4% (active)
21 | COCCCNC(=O)c1sc2ncnc(N3CCc4ccccc4C3)c2c1C | 44.9% (inactive)
22 | Cc1ccc(S(=O)(=O)N2CCN(CCC#N)CC2)cc1 | 44.4% (inactive)
23 | Cc1cc(C(=O)COC(=O)c2ccccc2Br)c(C)n1CC1CCCO1 (stereo not drawn) | -5.9% (inactive)
24 | CC(Sc1nnc2c(n1)[nH]c1ccccc12)C(=O)NC1CCCCC1 (stereo not drawn) | 30% (inactive)
25 | CC(C)(C)OC(=O)NCCc1nnc(S(=O)(=O)Cc2ccc(Cl)cc2Cl)o1 | 45.3% (inactive)

Row | Compound | inhibition
26 | Cc1cc(C(=O)N/N=C/c2cc(Br)cc(Br)c2OC(=O)c2cccc(F)c2)n[nH]1 | 75.2% (active)
27 | C/C(Cn1nnc([N+](=O)[O-])n1)=N\NC(=O)c1ccc(Cl)c(Cl)c1 | 31.3% (inactive)
28 | O=C(Nc1ccc(Cl)c(S(=O)(=O)N2CCOCC2)c1)c1ccc(OCC2CCCO2)cc1 (stereo not drawn) | 94.7% (active)
29 | O=C(CSc1n[nH]c(-c2ccccn2)n1)Nc1cccc(Cl)c1 | 81.4% (active)
30 | S=C(NNc1ccnc2cc(Cl)ccc12)Nc1ccccc1Cl | 64.6% (active)
31 | Cc1ccc(NS(=O)(=O)c2cc(NC(=O)c3ccc4c(c3)NC(=O)CS4)ccc2C)c(C)c1 | 3.2% (inactive)
32 | O=C(Nc1ccc(N2CCN(C(=O)c3ccccc3)CC2)c(Cl)c1)c1ccc(Br)o1 | 67.5% (active)
33 | CCn1c(SCC(=O)Nc2nc(-c3ccccc3)cs2)nnc1-c1ccccc1 | 34.3% (inactive)
34 | Cc1ccc(Oc2c(C(N)=O)cc([N+](=O)[O-])cc2[N+](=O)[O-])cc1 | -11.8% (inactive)
35 | CCOc1cc(/C=C(/C#N)c2ccc(Cl)cc2)cc(Cl)c1OCC(=O)O | 90.7% (active)
36 | Oc1c(Cl)cc(Cl)c2cccnc12 | 102% (active)
37 | c1ccc(CCc2nn3c(-c4ccncc4)nnc3s2)cc1 | 82.6% (active)
38 | COc1cccc(NC(=O)CCC2CCN(C(=O)c3cncs3)CC2)c1 | 4.6% (inactive)
39 | O=C(N/N=C/c1ccc([N+](=O)[O-])s1)c1cccc(Br)c1 | 66.8% (active)
40 | COc1ccccc1C(=O)Nc1nc2ccccc2s1 | 65.3% (active)
41 | Cc1ccc(N(Cc2cc(=O)[nH]c3ccccc23)C(=O)CCl)cc1 | 106% (active)
42 | COc1ccccc1C1/C(=C(/O)c2ccc(OC(C)C)cc2)C(=O)C(=O)N1c1cc(C)on1 (stereo not drawn) | 35.4% (inactive)
43 | CCC1CCCCN1S(=O)(=O)c1ccc(C(=O)Nc2nnc(-c3ccccc3Cl)o2)cc1 (stereo not drawn) | 70.3% (active)
44 | Cc1cc(C)c(S(=O)(=O)/N=C2\C=C(NS(=O)(=O)c3ccccc3)C(=O)c3ccccc32)c(C)c1 | 94.9% (active)
45 | CC(C)(C)C1CCC2(CC1)C(C#N)=C(SCC(=O)Nc1ccccc1)NC(=O)C2C#N (stereo not drawn) | 79% (active)
46 | O=c1cc(-c2ccccc2Cl)oc2c([N+](=O)[O-])c(O)cc(O)c12 | 105% (active)
47 | Cc1ccc(NS(=O)(=O)c2cc(NC(=O)c3ccc4c(c3)NC(=O)CS4)ccc2Cl)c(C)c1 | -2.2% (inactive)
48 | COc1ccc(NC(=S)N2CCN(C/C=C/c3ccccc3)CC2)c(OC)c1 | 57.8% (active)
49 | C=CCn1c(Oc2ccc(C(=O)OC)cc2)nc2c1c(=O)n(C)c(=O)n2C | 47.2% (inactive)
50 | C=CCN(c1ccccc1OC)S(=O)(=O)c1ccc(Cl)c(C(=O)Nc2ccc(N3CCOCC3)cc2)c1 | 25.4% (inactive)

Row | Compound | inhibition
51 | O=C(c1ccc2c(c1)N(Cc1ccccc1)C(=O)c1ccccc1S2)N1CCCC1 | 34.7% (inactive)
52 | O=C(NCc1cccnc1)/C(=C\c1ccc(-c2cccc(Cl)c2)o1)S(=O)(=O)c1ccccc1 | 91.5% (active)
53 | O=C(NC1CCCCC1)c1sc(=S)n2c1[nH]c(=O)c1ccccc12 | 85.3% (active)
54 | O=[N+]([O-])c1ccc(O)c(/C=N/Nc2ccc(Cl)nn2)c1 | 70.3% (active)
55 | N#CC(c1cccc(Cl)c1)c1ccc2c(C(F)(F)F)cc(C(F)(F)F)nc2n1 (stereo not drawn) | 55.7% (active)
56 | NC(=S)N/N=C\c1c(OCc2ccccc2Cl)ccc2ccccc12 | 66% (active)
57 | CN(C)CC(CCC(CN(C)C)C(=O)c1ccccc1)C(=O)c1ccccc1 (stereo not drawn) | 102% (active)
58 | S=C(Nc1ccc(Cl)c(Cl)c1)NC1CCCCC1 | 44.7% (inactive)
59 | Cc1ccc(S(=O)(=O)NCc2ccc(C(=O)N3CCN(c4ccc([N+](=O)[O-])cc4)CC3)cc2)cc1 | 43.8% (inactive)
60 | C/C(=N\NC(=O)C(C)Oc1ccc([N+](=O)[O-])cc1)c1ccccn1 (stereo not drawn) | 103% (active)
61 | O=C(Nc1nnc(-c2ccc3c(c2)CCCC3)o1)c1ccccc1 | 106% (active)
62 | Cc1ccc(OCCN2CCN(c3ncnc4sc(C)c(C)c34)CC2)cc1 | 63% (active)
63 | Oc1c(Cl)cc(Cl)cc1/C=C/c1ccc2cccc(O)c2n1 | 37.4% (inactive)
64 | CCc1cc2c3c(c1)C(C)CC(C)(C)N3C(=O)/C2=C1\SC(=O)NC1=O (stereo not drawn) | 6.9% (inactive)
65 | C=CCn1c(O)c(N=NC(=S)Nc2ccc(OC)c(Cl)c2)c2ccccc21 | -34.6% (inactive)
66 | Oc1cccc(/C=N/Nc2ccc(Cl)nn2)c1O | -18% (inactive)
67 | COc1ccc(-c2nc3nc(N)nn3cc2C)cc1F | 22.9% (inactive)
68 | C/C(=N\NC(=O)c1nnn(-c2nonc2N)c1CN(C)c1ccccc1)c1ccccn1 | -26.2% (inactive)
69 | COc1ccc(S(=O)(=O)N2CCCC(C(=O)NCc3ccncc3)C2)cc1Cl (stereo not drawn) | 8.9% (inactive)
70 | O=C(NC1CCCCC1)C(c1cccnc1)N(C(=O)CCl)c1ccccc1Cl (stereo not drawn) | 58.7% (active)
71 | Cc1nn(-c2ccccc2)c2nc(C(Cl)(Cl)Cl)[nH]c(=O)c12 | 23.6% (inactive)
72 | COc1ccc(NC(=O)C2CCN(c3ncnc4c3nc3n4CCCCC3)CC2)cc1Cl | 43.2% (inactive)
73 | O=c1cc(-c2ccccc2Cl)oc2c(NS(=O)(=O)c3cc(Cl)cc(Cl)c3O)ccc(O)c12 | 82.6% (active)
74 | COc1ccc(CN(C)Cc2nc(Cc3cccc(F)c3)no2)c2cccnc12 | 48.3% (inactive)
75 | Cc1ccc(NC(=O)CSc2ncnc3ccccc23)cc1S(=O)(=O)N1CCCCC1 | 57.7% (active)

Row | Compound | inhibition
76 | CCOC(=O)C1=C(c2ccc(OC)cc2)C(=O)c2ccccc2C1=O | 108% (active)
77 | Cc1ccc(C)c(NC(=O)CSc2nc3nc(-c4cccs4)cc(C(F)(F)F)c3c(=O)[nH]2)c1 | 86.9% (active)
78 | COc1ccccc1-c1cc(C(F)(F)F)nc(S(=O)(=O)CCCC(=O)N2CCCCC2C)n1 (stereo not drawn) | 66.8% (active)
79 | CCCCN(CC)S(=O)(=O)c1ccc(C(=O)Nc2nnc(-c3cccs3)o2)cc1 | 59.1% (active)
80 | Cc1cc(C(=O)CCl)c(C)n1CCc1ccccc1 | 47.1% (inactive)
81 | FC(F)(F)c1cnc(NNC(=S)Nc2ccccc2Cl)c(Cl)c1 | -6.8% (inactive)
82 | COc1cc(/C=C2\SC(N3CCC(C)CC3)=NC2=O)ccc1O | 1.4% (inactive)
83 | Clc1ccc(-c2csc3ncnc(NCCN4CCOCC4)c23)cc1 | 60.1% (active)
84 | COc1ccccc1C(=O)Nc1nc(-c2ccc(S(=O)(=O)N3CCOCC3)cc2)cs1 | 99.6% (active)
85 | Cc1nc(N2CCN(c3ccccn3)CC2)c2c(C)c(C(=O)Nc3ccccc3F)sc2n1 | 4.6% (inactive)
86 | CCOc1ccc(NC(=O)Nc2ccc3c(c2)N(C)C(=O)CS3)cc1 | 14.3% (inactive)
87 | CCCCCc1cc(O)c2c(C)cc(=O)oc2c1 | 71.7% (active)
88 | Cc1c(OCC(=O)N2CCN(c3ccccc3)CC2)ccc2c3c(c(=O)oc12)CCCC3 | 14.2% (inactive)
89 | Cc1ccc2cccc(N=Cc3c(C)[nH]n(-c4ccccc4)c3=O)c2n1 | 38.3% (inactive)
90 | COc1ccccc1NC(=O)c1cc2cc(Br)ccc2cc1O | 82.6% (active)
91 | CC(=O)N1CCCc2cc(S(=O)(=O)N3CCCC(C(=O)N4CCN(c5cccc(Cl)c5)CC4)C3)ccc21 (stereo not drawn) | 57.4% (active)
92 | CCOC(=O)N1CCN(C(=O)c2ccc(Cn3c(=S)[nH]c4ccc(Br)cc4c3=O)cc2)CC1 | 43.2% (inactive)
93 | CC(C)c1ccc(-c2csc(NC(=O)c3cccs3)c2C(=O)O)cc1 | 16.6% (inactive)
94 | COc1ccc(-c2c(C(F)(F)F)[nH]n3c(=O)cc(-c4ccccc4)nc23)cc1 | 55.7% (active)
95 | CCCn1c(C)cc(C(=O)COc2ccc(C)nc2[N+](=O)[O-])c1C | -16.5% (inactive)
96 | O=C(CCl)Nc1ccccc1C(=O)Nc1ccc2c(c1)OCO2 | 10.4% (inactive)
97 | CCN(CC)C(=O)C1CCCN(C(=O)c2cc(COc3ccc4ncccc4c3)on2)C1 (stereo not drawn) | 36% (inactive)
98 | O=C(Nc1ccccc1C(=O)O)c1cc(S(=O)(=O)Nc2ccccc2)ccc1Cl | 58.9% (active)
